Source: PubChem
An excerpt weighted towards active compounds, which were near 11% of everything screened.
FLuc inh = inhibitors of firefly (Photinus pyralis) luciferase; 76,000 tested, 2.5% active; AID 1347043; purified P. pyralis luciferase, luminescence, biochemical; P08659; Potency, µM (top dose mostly 115 µM), hits mostly inhibitors; further: nearly all actives have a fitted effect of over 65% in size
Target sequence (P08659 whole entry, looked up): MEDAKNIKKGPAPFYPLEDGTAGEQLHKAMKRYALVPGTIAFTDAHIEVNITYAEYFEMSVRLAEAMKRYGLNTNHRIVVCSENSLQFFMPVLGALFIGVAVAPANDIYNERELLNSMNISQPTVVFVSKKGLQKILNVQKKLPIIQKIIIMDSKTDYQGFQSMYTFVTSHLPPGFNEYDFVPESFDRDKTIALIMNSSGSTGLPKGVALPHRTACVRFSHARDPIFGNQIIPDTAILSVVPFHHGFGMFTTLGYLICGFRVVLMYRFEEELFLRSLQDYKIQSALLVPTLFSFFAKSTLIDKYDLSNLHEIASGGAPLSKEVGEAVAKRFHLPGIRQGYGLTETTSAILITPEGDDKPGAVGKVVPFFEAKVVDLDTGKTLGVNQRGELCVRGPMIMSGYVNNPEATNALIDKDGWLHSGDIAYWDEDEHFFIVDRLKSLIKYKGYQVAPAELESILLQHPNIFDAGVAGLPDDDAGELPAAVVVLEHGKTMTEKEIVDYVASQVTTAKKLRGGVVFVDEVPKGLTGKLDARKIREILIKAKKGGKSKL
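Luminescence read by CCD imaging after purified firefly luciferase (10nM final) was added to substrate buffer holding 10uM D-luciferin and 10uM ATP, pH 7.5, pre-dosed with compound.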
HEK293 tox = HEK 293 cell cytotoxicity | Potency, µM (series often up to 115 µM), usual class: inhibitors | HEK 293 viability, ATP luminescence (CellTiter-Glo), 48-72 h | AID 1345083 | 94,000 tested, 6.6% active; further: nearly all actives have a fitted effect of over 60% in size
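250 HEK 293 cells/well; compound by pintool; incubated 48 or 72 hr at 37 degree Celsius; CellTiter-Glo added, 10 min RT, luminescence imaged.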
NPR1 antag = antagonists of human natriuretic peptide receptor Npr1. P16066. HEK293 hNpr1 GloSensor cGMP, ANP-stimulated luminescence. Potency, µM (highest dose often 46.3 µM), hits mostly inhibitors. 76,000 tested, 1.6% active; calls by dose curve; further: nearly all actives have a fitted effect of over 60% in size
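Compound pre-incubated 30 min at room temperature on GloSensor-loaded HEK293 cells stably carrying hNpr1 and the pGS-40F cGMP biosensor. Stimulation uses hNppA at 0.1 nM final; luminescence is taken at baseline and 20 min post-agonist.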
3T3 cytotox = kills NIH 3T3 cells. AID 1345082. 94,000 tested, 4.3% active. Potency, µM (highest dose often 96.7 µM), usual class: inhibitors. NIH 3T3 viability, CellTiter-Glo ATP luminescence, 48-72 h; further: nearly all actives have a fitted effect of over 55% in size
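Luminescent ATP readout (CellTiter-Glo, 10 min RT) after 48 or 72 hr compound exposure of NIH 3T3 cells seeded at 400 cells/well in 1536-well format; quantitative HTS.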
A number is an active result; . = inactive; ? = inconclusive; / = no result given; ! = a repeat was not active. Unless noted, the call rests on the fitted dose curve; in most records, active means well fitted curve in the direction sought with a large enough effect; inconclusive means small, poorly fitted or top-dose-only effect, or another doubt; inactive means no such curve, though single readings can be large; an effect the other way counts as inactive or inconclusive.

SMILES	FLuc inh	HEK293 tox	NPR1 antag	3T3 cytotox
CN1CC(=O)N(c2ccccc2F)Cc2c(NCCc3ccccc3)ncnc21	.	45µM	.	?
COCCN(C)C(=O)c1coc(COc2ccc(F)cc2Cl)n1	.	.	.	?
COC(=O)NC1CCN(Cc2cccc(-c3ccccc3OC)c2)CC1	/	?	/	.
COc1cccc(CN2CCCCCCNC(=O)CC2c2ccccc2)c1OC (stereo not given)	.	45µM	.	40µM
Cc1ccc(-c2c(C(=O)NCCc3ccccc3)nc3sccn23)cc1	/	44.7µM	/	17.8µM
O=c1n(-c2ccc(F)cc2F)nc2n1CCN(Cc1ccc(C(F)(F)F)cc1)C2	.	79µM	?	.
COc1ccc(CN2CC[C@@H](CO)N(C)c3nc(C)ccc3C2)cc1	.	?	.	.
COCCN1CCCC[C@]2(C[C@H](C(=O)O)[C@H](c3ccco3)N2C(=O)c2ccccc2)C1=O	/	.	/	?
NC(=O)c1cccc(CN2CCC3(Cc4ccccc4N(C(=O)C4CCCC4)C3)C2)c1 (stereo not given)	/	79µM	/	.
O=C(C[C@@H]1CCNC[C@@H]1Cc1cc(COc2ccccc2)on1)NC1CCCCC1	.	100µM	.	63µM
CC(C)CCN1CCOc2cc(C(=O)Nc3ccc(F)cc3)ccc2C1	.	?	?	?
COc1cccc(NC(=O)c2ccnc(-c3nnc4ccc(Nc5ccccc5)nn34)c2)c1	.	40µM	.	35µM
COCC(=O)N1CCCC(c2noc(COC)n2)C1 (stereo not given)	.	.	.	.
CCC1CN(C(=O)c2ccc3nc[nH]c3c2)CCC(=O)N1Cc1ccccc1 (stereo not given)	.	.	.	.
CCOc1ccc2c(n1)CCN(C(=O)Cc1cccc(C)c1)C2	.	.	.	.
O=C(NC1CCCN(c2cc(-c3ccccc3)[nH]n2)C1)c1ccc(Br)cc1 (stereo not given)	.	22µM	.	32µM
Fc1ccc(C2Cn3cnc(-c4nc(-c5ccc6c(c5)OCO6)no4)c3CO2)cc1 (stereo not given)	?	?	.	25.1µM
COc1ccc(C(=O)N2CC[C@@H]3COCCN(C)[C@@H]3C2)c(OC)c1	22µM	?	.	.
CC1Oc2ccc(NC(=O)Cc3ccc(F)cc3)cc2CN(Cc2ccccc2F)C1=O (stereo not given)	?	?	.	?
Cn1ncc2c(C(=O)NCC(F)F)cc(-c3ccccc3C(F)(F)F)nc21	/	.	/	?
COc1ccc(CN2Cc3[nH]cnc3C[C@H]2c2nc(Cc3ccccc3)no2)cc1	.	?	.	?
O=C(COc1ccc(F)cc1)N1CCC2(CC1)NC(=O)N(c1ccccc1Cl)N2	.	?	.	?
c1ccc(CCc2noc(-c3ccc(N4CCCOCC4)nc3)n2)cc1	32µM	?	?	?
Cc1ccc(-c2cc(N3CCC(CNC(=O)c4ccc[nH]4)CC3)n[nH]2)cc1	?	?	.	?
CCn1nccc1C(=O)N1CC(Oc2ccccc2-c2nc(CCOC)no2)C1	.	.	.	.
SMILES	FLuc inh	HEK293 tox	NPR1 antag	3T3 cytotox
CC1(C)[C@H](Cc2cc(COc3ccccc3)on2)C[C@@H]1NC(=O)NCc1ccccc1	.	63.1µM	?	?
N#Cc1cccnc1N1CC[C@@H](N2CCC(O)CC2)[C@H](O)C1	.	.	.	.
O=c1cc(N2CCOCC2)oc2c(-c3cncnc3)nccc12	.	.	.	?
COc1ccc(Cl)cc1-c1ccc2c(c1)C(=O)N1CC[C@H](NC(=O)c3cccs3)[C@H]1C(=O)N2	.	35µM	?	?
Cc1ccc(C(=O)N2CCC3(CC2)CC(c2cccc(C(F)(F)F)c2)=NO3)cc1	.	45µM!	.	?
CN(CCc1ccccn1)C(=O)CCC[C@@H]1[C@H]2CCCN3CCC[C@@H](CN1C(=O)c1cccnc1)[C@@H]23	.	.	.	.
O=C(NCc1cccc(C(F)(F)F)c1)C1CCCN1Cc1ccc(-c2cncnc2)cc1 (stereo not given)	/	50.1µM	/	?
CC(=O)Nc1ccc(CN2CCn3c(nnc3-c3cccnc3)C2)cc1	/	.	/	.
OCc1ccc(CN2C[C@H](O)C[C@H]2c2nc(Cc3ccc(F)cc3Cl)no2)o1	.	.	.	.
COc1ccc(-c2cc(C(=O)NCC(C)C)c3c(C4CCNC4)nn(C)c3n2)cc1 (stereo not given)	/	?	/	20µM
COc1ncccc1-c1cnc2[nH]cc(CC(=O)Nc3ccncc3)c2c1	.	63µM	?	32µM
COCCC1(NC(=O)C2CC2)CCN(S(C)(=O)=O)CC1	.	.	.	.
O=C(CC[C@H]1NC(=O)c2ccccc2NC1=O)Nc1n[nH]c(CCc2ccccc2)n1	.	.	.	.
COC(=O)[C@H](CC1CCCCC1)NC(=O)[C@@H]1CN(C(=O)c2cccnc2)CCN1S(C)(=O)=O	.	.	.	.
COc1ccc(-c2cc(N3CCCN(C(=O)Cc4cccc(F)c4)CC3)n[nH]2)cc1	.	40µM	.	?
O=C(c1cccs1)N1CCC(n2cc(-c3nc(-c4ccccc4)no3)nn2)CC1	.	35µM	?	?
Cc1cc(=O)n(CC(=O)Nc2ccc(C)c(Cl)c2)c(N2CCc3ccccc3C2)n1	.	?	.	?
CC(C)CCN1CCOc2cc(C(=O)Nc3nccs3)ccc2C1	?	100µM	.	?
Cc1nn(-c2ccccc2)c2c1C(C)N(C1CCCN(C(=O)c3ccncc3)C1)C2=O (stereo not given)	/	.	/	?
O=C(NCc1cc2n(n1)CCN(C1CCCCC1)C2)Nc1cccc(F)c1	.	.	.	.
Cn1cnnc1C1CCN(C(=O)C2CCCN(C(N)=O)C2)CC1 (stereo not given)	.	.	.	.
Fc1ccccc1-c1noc(-c2nc(-c3ccccc3F)no2)n1	.	.	.	.
C[C@H]1CCCN1C(=O)c1nnc(COc2ccccc2)n1-c1ccccc1	.	?	.	89.1µM
CCOc1ccccc1C(=O)N1CCN(c2cc(-c3ccc(Cl)cc3)[nH]n2)CC1	.	35.5µM	.	17.8µM
Cc1ccccc1-c1cnc2[nH]cc(CC(=O)NCCN(C)C)c2c1	.	39.8µM	.	?
SMILES	FLuc inh	HEK293 tox	NPR1 antag	3T3 cytotox
N#Cc1cccc(CN2C[C@@H](CO)[C@H](NC(=O)c3ccccc3)C2)c1	.	?	.	5.01µM
Cc1cccc(-c2noc([C@@H]3Cc4nc[nH]c4CN3Cc3cccc(C#N)c3)n2)c1	.	?	.	?
O=C(c1ccc(F)cc1)N1CCCC(C(=O)N2CCC(c3nc4ncccc4[nH]3)CC2)C1 (stereo not given)	/	.	/	.
COc1cc(OC)cc(C(=O)NC2CCCN(c3cc(-c4ccc(F)cc4)[nH]n3)C2)c1 (stereo not given)	?	45µM	.	?
Cc1nc(-c2ccccc2)n(Cc2ccccc2Cl)c(=O)c1CCO	.	?	.	45µM
O=C(Nc1nc2c(s1)CCC2)C1CC(=O)N(c2n[nH]c3cccc(F)c23)C1 (stereo not given)	.	45µM	.	?
COc1ccccc1OCCNC(=O)c1ccc(Cn2ccn3nc4c(c3c2=O)CCCC4)cc1	.	?	.	?
CC(C)C[C@@H]1N[C@H](C(=O)NC(C)C)Cc2cn(Cc3ccncc3)c3cccc1c23	.	?	?	32µM
